Laboratory results taken from PubChem BioAssay AID540364 (The Scripps Research Institute Molecular Screening Center, 2011).
The campaign covered roughly 360,000 compounds. About 2,000 (0.56%) were called active. The entries come from a sample that favours actives as a whole. Values without a mark were called inactive.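 The calls were made as follows: active = activation above the average of all compounds screened plus 3 SD, cutoff fixed separately per campaign (cut at about 7.5% in these data); inactive = the rest.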

test: GAA850 frataxin promoter reporter upregulation – cell-based, luciferase luminescence, HEK293 lucGAA850, primary screen (AID 540364); conditions: HEK293 lucGAA850 FXN promoter luciferase reporter, 24 h; at 6 µM; hits give high values;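 also: 0% = DMSO wells and 100% = 10 µM SAHA wells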

Row | Structure (SMILES) | activation
1 | O=C(Nc1cccc(OC(=O)N2CCCCC2)c1)N1CCOCC1 | -1.14%
2 | CC(C)(C)c1ccc(OC(=O)N2CCCCC2)cc1 | 8.59% (active)
3 | CC(=C1C(=O)c2ccccc2C1=O)N1CCN(CCN=Cc2c(O)n(C)c(=O)n(C)c2=O)CC1 | 1.17%
4 | NCC(O)c1ccc(O)cc1 (stereo not given) | 2.36%
5 | COc1ccc(Br)cc1CNCCc1cccc(Cl)c1 | -0.31%
6 | CCN(CC)P(=O)(Oc1cccc(C)c1)N(CC)CC | -1.37%
7 | COc1ccc(-n2c(-c3ccccc3)nc3ccccc3c2=O)cc1 | 0.96%
8 | O=C1C2(Cl)C3(Cl)C4(Cl)C(Cl)(Cl)C5(Cl)C3(Cl)C1(Cl)C5(Cl)C24Cl (stereo not given) | 9.58% (active)
9 | O=C(c1cc2nc(-c3ccccc3)cc(-c3ccccc3)n2n1)N1CCC2(CC1)OCCO2 | -0.55%
10 | CN1CCN(C(=O)COc2ccc(C(C)(C)C)cc2Br)CC1 | -0.38%
